Shown are actives, neighbours in structure and some others; about 2.4% of the full set was active somewhere.
VLA-4 agonist: allosterically activates the human VLA-4 integrin; 24,000 tested, under 10 active; P13612; Jurkat cells, LDV-FITC binding, flow cytometry; activation, % at 10 µM (by protocol);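 active = fluorescent ligand binding to cells raised by more than 40% of the manganese-induced maximum; inconclusive = compound's own fluorescence above 85% of the ligand control signal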;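 also: 0% = ligand binding without compound and 100% = manganese-stimulated maximal binding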
VLA-4 antagonist: blocks LDV-FITC ligand binding to Mn2+-activated human VLA-4 integrin; 0.2% of 24,000 active; inhibition, % at 10 µM (by protocol); P13612; Jurkat cells, LDV-FITC binding with Mn2+, flow cytometry; 100% = Mn2+-driven binding gain fully reversed; AID 529;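 active = inhibition above 50%; inconclusive = compound itself fluorescent, judged against control cell fluorescence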;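 also: 0% = Mn2+ stimulated cells lacking compound and 100% = ligand binding without Mn2+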
FPR binder: binds the human formylpeptide receptor FPR. P21462. FPR-expressing cells, fluorescent ligand binding, flow cytometry. inhibition, % (concentration not given with the values). 0.74% of 24,000 active. AID 440;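 also: 0% = buffer wells and 100% = receptor blocker peptide wells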
LNCaP diff act: activators of LNCaP prostate cell differentiation; flow cytometry side scatter, 4 d; side scatter shift, % at 10 µM; 0.56% of 24,000 active; AID 795;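 active = side scatter shift above 30%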;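 also: androgen-responsive LNCaP prostate cancer cells in charcoal-stripped serum medium; percent of cells past a gate set so DMSO wells show 10% shift; higher shift means more granular cells and more differentiation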
Autofluor Jurkat: autofluorescence counter-screen for VLA-4 integrin assays | Jurkat cells, compound autofluorescence, flow cytometry; active compounds read high; 1 = vehicle-only cell background | fluorescence ratio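 (tested at 10 µM compound in the well)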 | 0.61% of 24,000 active;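 active = fluorescence ratio above 2.44, which is 1 plus 3 SD of all ratios; inconclusive = signal too bright to measure linearly, ratio around 10 or more; inactive = fluorescence ratio below 2.44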;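 also: green fluorescence of cells measured with 488 nm excitation and 530 nm emission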
FPRL1 ligand: ligands of human FPRL1, also counter-screen for FPR ligands. P25090. FPRL1-expressing cells, fluorescent ligand binding inhibition, flow cytometry. inhibition, % (test concentration not listed). 0.3% of 24,000 active;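 also: 0% = buffer alone and 100% = receptor blocker peptide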
An asterisk follows results filed as active; ? = inconclusive; . = no result shown. Rule as the data show it, unless noted: active = inhibition above about 30%; inconclusive = no clear call, values can overlap the other calls; inactive = below that.

SMILES | VLA-4 agonist | VLA-4 antagonist | FPR binder | LNCaP diff act | Autofluor Jurkat | FPRL1 ligand
CCOc1ccc(NC(=O)CN(C)CC(=O)NC2CCCc3ccccc32)cc1OCC (stereo unspecified) | -4.0 | -12.5 | 3.9 | 4.0 | 1.01 | -6.7
CC(=O)SCC(=O)N=c1sc2cc(F)ccc2n1C | 8.0 | -15.3 | 56.3* | 14.0 | 0.99 | 33.7*
CC1Cc2ccccc2N1C(=O)Cn1c(=O)oc2cc(S(=O)(=O)N3CCCCC3)ccc21 (stereo unspecified) | ? | ? | -7.6 | 1.0 | 5.08* | -7.3
CCOCCCNS(=O)(=O)c1ccc2c(c1)oc(=O)n2CC(=O)OCC | ? | ? | -22.1 | 4.0 | 2.48* | -10.3
NC(=O)c1oc2ccccc2c1NC(=O)c1nc2ccccc2s1 | ? | ? | -4.1 | 22.0 | 5.39* | 3.3
COC(=O)Nc1sccc1C(=O)Nc1sccc1C(=O)OC | ? | ? | -3.3 | 32.0* | 2.16 | 5.1
CCOc1ccccc1NC1c2ccccc2C(=O)N1c1cccnc1 (stereo unspecified) | 1.0 | -15.0 | -3.3 | 12.0 | 1.02 | 0.1
COc1ccc(-c2cn3cccnc3n2)cc1NC(=O)CC(C)C | 1.0 | 4.0 | 3.1 | 14.0 | 1.06 | 39.5*
COc1ccc(NC(=O)CCn2cccc2)cc1 | 8.0 | -7.0 | 2.0 | 6.0 | 1.11 | 4.6
CCCCNC(=O)CN(C1CCCCC1)S(C)(=O)=O | 0.5 | -19.5 | -2.6 | 6.0 | 1 | 2.0
COCCn1nnnc1C(C(C)C)N(Cc1cccnc1)Cc1ccccc1Cl (stereo unspecified) | -1.0 | -4.0 | 5.9 | 11.0 | 0.93 | -0.6
COc1ccc(-c2cn3cccnc3n2)cc1NC(=O)C1CC1 | -6.0 | 28.0 | -3.5 | 12.0 | 1.09 | 75.5*
O=C(Cc1coc(-c2ccc(F)cc2)n1)NC1CCCCC1 | -6.0 | 1.0 | -1.0 | 14.0 | 1.1 | -2.6
COc1ccc(-c2cc(C#N)nc(N3CCN(c4ccccc4)CC3)n2)cc1 | . | . | -2.8 | . | . | 0.9
COc1cccc(-n2nnc3c(=O)n(CC(=O)N4CCC(Cc5ccccc5)CC4)cnc32)c1 | -5.0 | 74.0* | -0.6 | 12.0 | 1.05 | -2.6
O=S(=O)(Nc1cccc2ncccc12)c1cccs1 | ? | 37.0 | 13.1 | 34.0* | 1.18 | 39.2*
Cn1c(=O)[nH]c(=O)c2c1nc(N1CCCCCC1)n2CCCSc1nc2ccccc2o1 | 3.0 | -9.5 | 5.4 | 23.0 | 1.08 | 1.5
COc1cccc(N2CCN(Cc3nc(N)nc(Nc4ccccc4OC)n3)CC2)c1 | 2.0 | -8.5 | 0.0 | 12.0 | 1.06 | 0.2
N=c1c(C(=O)NC2CCCC2)cc2c(=O)n3ccccc3nc2n1C1CCCC1 | ? | ? | 0.9 | 68.0* | 1.15 | -7.5
O=C(c1nnc(Cc2ccc(Cl)cc2)o1)N1CCc2ccccc2C1 | ? | ? | 0.1 | 14.0 | 0.95 | -5.1
Cn1c2ccccc2c(=O)n2c(=O)c3ccccc3cc12 | 0.0 | 1.0 | -3.7 | 2.0 | 1.01 | -4.0
CN(C)c1ccc(/C=c2\sc3nc(-c4ccccc4)nn3c2=O)cc1 | ? | ? | . | 5.0 | 8.23* | .
O=C(Cn1cnc2c(cnn2-c2ccc(F)cc2)c1=O)OCc1ccccc1 | -0.2 | -4.5 | 39.5* | 14.0 | 1.06 | 54.3*
CCOC(=O)c1c(C)oc2c1c1c(c3ccccc32)OCN(Cc2ccccn2)C1 | -14.0 | 79.0* | . | . | 1.11 | .
Cc1cc2c(cc(C(=O)OCC(=O)NCc3cccs3)n2C(C)C)o1 | 13.5 | -30.0 | -1.1 | 12.0 | 1 | 0.6
SMILES | VLA-4 agonist | VLA-4 antagonist | FPR binder | LNCaP diff act | Autofluor Jurkat | FPRL1 ligand
COc1ccc(-c2nnc(Nc3nc4c(OC)cccc4s3)o2)c(OC)c1 | 5.0 | 68.0* | 62.1* | 8.0 | 1.13 | 5.5
O=c1nc(N2CCCC2)nc(Nc2ccccc2)[nH]1 | 1.5 | -23.0 | -0.4 | 12.0 | 1.25 | 4.5
CCOC(=O)c1ccccc1NC(=O)Cn1c(-c2nonc2N)nc2ccccc21 | ? | ? | 3.8 | 32.0* | 1.32 | -1.9
COc1cccc(N2CCN(c3ncnc4c3[nH]c3ccc(F)cc34)CC2C)c1 (stereo unspecified) | -36.3 | 95.0* | -1.4 | 3.0 | 1.07 | 4.3
Cc1oc(-c2ccc(Cl)cc2)nc1CN1CCC(C(=O)NCCCN2CCCC2=O)CC1 | 2.0 | 6.0 | -5.4 | 7.0 | 1.13 | 1.6
CCCOc1ccc(C2c3c(oc4ccccc4c3=O)C(=O)N2CCCN2CCOCC2)cc1 (stereo unspecified) | 1.5 | -10.5 | -0.4 | 6.0 | 0.99 | -3.7
CCOc1cc2[nH]c(=O)n(CC3CCC(C(=O)NC(C)CC)CC3)c(=O)c2cc1OCC (stereo unspecified) | -9.0 | 63.0* | 5.7 | 18.0 | 1.03 | -7.0
CCN(CC)S(=O)(=O)c1ccc(Nc2nc3ccccc3n3nnnc23)cc1 | ? | ? | -10.6 | 6.0 | 3.24* | -1.8
COc1ccc(CCNC(=O)C2CCN(Cc3nc(-c4ccccc4F)oc3C)CC2)cc1OC | 1.0 | -1.0 | -3.9 | 4.0 | 1.05 | -6.0
CCN1C=C(Cc2cccs2)C2=C(C1)C(c1cccs1)C(C#N)=C(N)O2 (stereo unspecified) | ? | ? | 6.4 | . | 3.08* | -6.9
COc1ccc(NC(=O)c2nc[nH]c2C(=O)Nc2ccccc2C)cc1 | 7.5 | ? | -5.2 | 8.0 | 1.09 | 11.8
COc1ccc(-c2nc(CN3CCC(C(=O)NC4CCCc5ccccc54)CC3)c(C)o2)cc1OC (stereo unspecified) | -10.0 | -1.0 | -3.7 | 39.0* | 1.1 | -1.5
CCOc1ccc(C2C(C(=O)OC)=C(C)N=C3SCCC(=O)N32)cc1OCC (stereo unspecified) | -3.0 | 6.0 | 2.0 | 9.0 | 1.07 | 4.6
COc1ccc(-c2nnc(Nc3nc4c(OC)cccc4s3)o2)cc1 | 1.0 | 65.5* | 51.6* | 3.0 | 1.1 | 2.6
COc1ccc(NC(=O)C(c2ccc(C)cc2)N(C)C(=O)c2cnccn2)cc1 (stereo unspecified) | 0.9 | -13.3 | 18.4 | 6.0 | 1.01 | 38.3*
COc1ccc(Nc2nc(N)nc(CN3CCC(Cc4ccccc4)CC3)n2)cc1 | 5.0 | 7.0 | -4.8 | 49.0* | 1 | 6.5
O=S(=O)(Nc1ccc2c(c1)OCO2)c1ccc(Br)s1 | 0.0 | -12.0 | 3.6 | 4.0 | 1.12 | -7.5
CCOC(=O)C1CCCN(C(=O)C2CCCN(S(C)(=O)=O)C2)C1 (stereo unspecified) | 12.0 | -40.0 | -4.7 | 7.0 | 1 | 3.3
Cc1cc2oc3c(c(=O)c2cc1C)C(c1ccc(C(C)C)cc1)N(CCCN1CCOCC1)C3=O (stereo unspecified) | -8.0 | 6.0 | 6.3 | 11.0 | 1.05 | 7.0
